Measured values taken from PubChem BioAssay (NCI).
The panel holds about 83,000 compounds, 20% with a hit somewhere; the sample as a whole holds those more often.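 Cell lines were cultured in 96-well plates, exposed to a single compound concentration, and assessed for percent growth 48 hours later.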 Values without a mark were called inactive. The source made the active and inactive calls. How the source made its calls: active means growth percent below 10; inactive means the rest.

Each molecule was assayed on OVCAR-3 ovarian (assay: NCI-60 one-dose screen, 48 h (100 = growth as untreated, 0 = no growth, -100 = all killed)). Conditions: 10 µM.

Row | SMILES | growth
1 | C1CNC(C2=NCCN2)=N1 | 94.2%
2 | CN(C)C(C)(C)CC(C)(C)C | 100%
3 | O=[N+]([O-])c1ccc(S(=O)(=O)NN=C2CCCCC2)cc1 | 114%
4 | C[C@]12CC[C@@H]3c4ccc(OCC(=O)O)cc4CC[C@H]3[C@@H]1CCC2=O | 101%
5 | Nc1ncnc2[nH]ncc12 | -22.2% (active)
6 | CCCNc1ccc(C2=NCCCN2)cc1 | 99.2%
7 | O=C(N/N=C/c1ccccc1O)Nc1nn[nH]n1 | 116%
8 | Cc1ccc(CCCC(=O)O)c(C)c1 | 108%
9 | CC(=O)c1cc2c(cc1F)C(C)(C)CCC2(C)C | 101%
10 | CN(c1ccccc1)c1ncnc2c1ncn2C | 111%
11 | CCCCC1(CC)COC(CCC)OC1 (stereo not drawn) | 108%
12 | COc1cc2c3cc1Oc1c(OC)c(OC)cc4c1C(Cc1ccc(O)c(c1)Oc1ccc(cc1)CC3N(C)CC2)N(C)CC4 (stereo not drawn) | 18.8%
13 | CCC(C#N)(CC)c1ccccc1 | 109%
14 | FC(F)(F)c1ccc2c(c1)N(CCCN1CCN(C3CC3)CC1)c1ccccc1S2 | 24.9%
15 | CC1NC(=O)NC1CCCCCC(=O)O (stereo not drawn) | 108%
16 | COS(=O)(=O)c1ccc(Br)cc1 | 101%
17 | O=[N+]([O-])c1cccc(N=Nc2ccc(O)cc2O)c1 | 62.4%
18 | Cc1cc(OCCO)cc(C)c1Cl | 118%
19 | Cc1cc(O)ccc1O | 110%
20 | CCOc1ccc(Br)cc1/C=N\N=C\c1cc(Br)ccc1OCC | 96.8%

These molecules were tested on HS 578T breast in the same assay as above. Conditions: 10 µM.

Row | SMILES | growth
21 | CCCCOC(OCCCC)c1ccccc1 | 111%
22 | O=C(O)c1cccc([N+](=O)[O-])c1O | 112%
23 | O=C1c2ccccc2C(=O)N1OCc1ccccc1 | 113%
24 | C[C@@H](c1ccccc1)[C@@H](C(=O)O)c1ccccc1 | 110%
25 | CC1=CC(C)(C)NC(=S)N1c1ccc(S(=O)(=O)O)c2cccc(S(=O)(=O)O)c12 | 92.8%
26 | CC(=O)OC(OC(C)=O)C1CCCO1 (stereo not drawn) | 105%
27 | c1ccc2c(N3CCCCC3)ncnc2c1 | 116%
28 | S=c1nn[nH]c2ccccc12 | 109%
29 | O=[N+]([O-])c1ccc(Sc2ccncn2)c([N+](=O)[O-])c1 | 92.6%
30 | O=c1[nH]c(O)c(/C=C2/C=Nc3ccccc32)[nH]1 | 95.1%
31 | CC1OC(Oc2c(-c3ccc(O)c(O)c3)oc3cc(O)cc(O)c3c2=O)C(O)C(O)C1O (stereo not drawn) | 105%
32 | Cc1ccc(O)c(C(=O)c2ccccc2)c1 | 108%
33 | OCC1OC(OC2C(O)C(CO)OC2(CO)OC2OC(CO)C(O)C(O)C2O)C(O)C(O)C1O (stereo not drawn) | 110%
34 | C[N+](C)(C)C(=O)c1ccccc1 | 118%
35 | O=[N+]([O-])c1ccc(Cl)c(S(=O)(=O)O)c1 | 104%
36 | Cc1cc2ccccc2c(O)c1C#N | 108%
37 | COc1ncnc2c1cnn2C | 114%
38 | NC(C(=O)O)c1ccc([N+](=O)[O-])cc1 (stereo not drawn) | 117%
39 | CC(O)COc1ccc(-c2ccccc2)cc1 (stereo not drawn) | 106%
40 | C1CNC(C2=NCCN2)=N1 | 101%

Row | SMILES | growth
41 | CN(C)C(C)(C)CC(C)(C)C | 104%
42 | O=[N+]([O-])c1ccc(S(=O)(=O)NN=C2CCCCC2)cc1 | 141%
43 | C[C@]12CC[C@@H]3c4ccc(OCC(=O)O)cc4CC[C@H]3[C@@H]1CCC2=O | 95.5%
44 | Nc1ncnc2[nH]ncc12 | 37.3%
45 | CCCNc1ccc(C2=NCCCN2)cc1 | 103%
46 | O=C(N/N=C/c1ccccc1O)Nc1nn[nH]n1 | 99%
47 | Cc1ccc(CCCC(=O)O)c(C)c1 | 108%
48 | CC(=O)c1cc2c(cc1F)C(C)(C)CCC2(C)C | 99%
49 | CN(c1ccccc1)c1ncnc2c1ncn2C | 103%
50 | CCCCC1(CC)COC(CCC)OC1 (stereo not drawn) | 109%
51 | COc1cc2c3cc1Oc1c(OC)c(OC)cc4c1C(Cc1ccc(O)c(c1)Oc1ccc(cc1)CC3N(C)CC2)N(C)CC4 (stereo not drawn) | 55.3%
52 | CCC(C#N)(CC)c1ccccc1 | 108%
53 | FC(F)(F)c1ccc2c(c1)N(CCCN1CCN(C3CC3)CC1)c1ccccc1S2 | 75.3%
54 | CC1NC(=O)NC1CCCCCC(=O)O (stereo not drawn) | 106%
55 | COS(=O)(=O)c1ccc(Br)cc1 | 114%
56 | O=[N+]([O-])c1cccc(N=Nc2ccc(O)cc2O)c1 | 72.7%
57 | Cc1cc(OCCO)cc(C)c1Cl | 104%
58 | Cc1cc(O)ccc1O | 103%
59 | CCOc1ccc(Br)cc1/C=N\N=C\c1cc(Br)ccc1OCC | 143%

These molecules were tested on NCI/ADR-RES ovarian in the same assay as above. Conditions: 10 µM.

Row | SMILES | growth
60 | CCCCOC(OCCCC)c1ccccc1 | 97.9%
61 | O=C(O)c1cccc([N+](=O)[O-])c1O | 102%
62 | O=C1c2ccccc2C(=O)N1OCc1ccccc1 | 116%
63 | C[C@@H](c1ccccc1)[C@@H](C(=O)O)c1ccccc1 | 105%
64 | CC1=CC(C)(C)NC(=S)N1c1ccc(S(=O)(=O)O)c2cccc(S(=O)(=O)O)c12 | 110%
65 | CC(=O)OC(OC(C)=O)C1CCCO1 (stereo not drawn) | 94.5%
66 | c1ccc2c(N3CCCCC3)ncnc2c1 | 91%
67 | S=c1nn[nH]c2ccccc12 | 105%
68 | O=[N+]([O-])c1ccc(Sc2ccncn2)c([N+](=O)[O-])c1 | 58%
69 | O=c1[nH]c(O)c(/C=C2/C=Nc3ccccc32)[nH]1 | 96.4%
70 | CC1OC(Oc2c(-c3ccc(O)c(O)c3)oc3cc(O)cc(O)c3c2=O)C(O)C(O)C1O (stereo not drawn) | 111%
71 | Cc1ccc(O)c(C(=O)c2ccccc2)c1 | 105%
72 | OCC1OC(OC2C(O)C(CO)OC2(CO)OC2OC(CO)C(O)C(O)C2O)C(O)C(O)C1O (stereo not drawn) | 107%
73 | C[N+](C)(C)C(=O)c1ccccc1 | 113%
74 | O=[N+]([O-])c1ccc(Cl)c(S(=O)(=O)O)c1 | 108%
75 | Cc1cc2ccccc2c(O)c1C#N | 96%
76 | COc1ncnc2c1cnn2C | 104%
77 | NC(C(=O)O)c1ccc([N+](=O)[O-])cc1 (stereo not drawn) | 105%
78 | CC(O)COc1ccc(-c2ccccc2)cc1 (stereo not drawn) | 110%
79 | C1CNC(C2=NCCN2)=N1 | 108%

Row | SMILES | growth
80 | CN(C)C(C)(C)CC(C)(C)C | 103%
81 | O=[N+]([O-])c1ccc(S(=O)(=O)NN=C2CCCCC2)cc1 | 115%
82 | C[C@]12CC[C@@H]3c4ccc(OCC(=O)O)cc4CC[C@H]3[C@@H]1CCC2=O | 96.4%
83 | Nc1ncnc2[nH]ncc12 | 0.445% (active)
84 | CCCNc1ccc(C2=NCCCN2)cc1 | 95.2%
85 | O=C(N/N=C/c1ccccc1O)Nc1nn[nH]n1 | 109%
86 | Cc1ccc(CCCC(=O)O)c(C)c1 | 107%
87 | CC(=O)c1cc2c(cc1F)C(C)(C)CCC2(C)C | 99.3%
88 | CN(c1ccccc1)c1ncnc2c1ncn2C | 105%
89 | CCCCC1(CC)COC(CCC)OC1 (stereo not drawn) | 105%
90 | COc1cc2c3cc1Oc1c(OC)c(OC)cc4c1C(Cc1ccc(O)c(c1)Oc1ccc(cc1)CC3N(C)CC2)N(C)CC4 (stereo not drawn) | 0.974% (active)
91 | CCC(C#N)(CC)c1ccccc1 | 102%
92 | FC(F)(F)c1ccc2c(c1)N(CCCN1CCN(C3CC3)CC1)c1ccccc1S2 | 61.2%
93 | CC1NC(=O)NC1CCCCCC(=O)O (stereo not drawn) | 113%
94 | COS(=O)(=O)c1ccc(Br)cc1 | 93.7%
95 | O=[N+]([O-])c1cccc(N=Nc2ccc(O)cc2O)c1 | 88.8%
96 | Cc1cc(OCCO)cc(C)c1Cl | 108%
97 | Cc1cc(O)ccc1O | 96.5%
98 | CCOc1ccc(Br)cc1/C=N\N=C\c1cc(Br)ccc1OCC | 120%
